Assay [1] has as its target T1, Serine/threonine-protein kinase TBK1 (Homo sapiens) (UniProt Q9UHD2).
T1 sequence (whole entry): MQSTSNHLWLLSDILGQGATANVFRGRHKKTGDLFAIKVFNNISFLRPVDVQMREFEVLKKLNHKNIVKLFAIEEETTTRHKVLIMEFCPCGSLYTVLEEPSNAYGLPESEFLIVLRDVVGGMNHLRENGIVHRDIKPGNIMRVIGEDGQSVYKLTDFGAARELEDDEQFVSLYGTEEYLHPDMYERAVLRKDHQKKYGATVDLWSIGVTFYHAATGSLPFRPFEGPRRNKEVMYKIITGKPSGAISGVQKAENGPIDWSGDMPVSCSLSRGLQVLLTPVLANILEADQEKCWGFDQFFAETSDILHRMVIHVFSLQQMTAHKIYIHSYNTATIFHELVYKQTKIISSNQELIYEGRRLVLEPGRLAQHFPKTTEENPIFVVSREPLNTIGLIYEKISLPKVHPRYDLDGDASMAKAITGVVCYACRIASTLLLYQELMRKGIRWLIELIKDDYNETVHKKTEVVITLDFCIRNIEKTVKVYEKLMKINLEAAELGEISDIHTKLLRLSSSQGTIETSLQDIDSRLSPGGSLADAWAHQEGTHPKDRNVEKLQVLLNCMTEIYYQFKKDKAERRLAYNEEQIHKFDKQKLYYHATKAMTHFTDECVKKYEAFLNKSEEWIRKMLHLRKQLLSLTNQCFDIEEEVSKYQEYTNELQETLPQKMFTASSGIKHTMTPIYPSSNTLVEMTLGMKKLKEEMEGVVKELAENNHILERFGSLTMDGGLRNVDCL
Conditions: at 10 µM.

Assay [2] addresses T2, TGF-beta receptor type-1 (Homo sapiens) (UniProt P36897).
T2 sequence (whole entry): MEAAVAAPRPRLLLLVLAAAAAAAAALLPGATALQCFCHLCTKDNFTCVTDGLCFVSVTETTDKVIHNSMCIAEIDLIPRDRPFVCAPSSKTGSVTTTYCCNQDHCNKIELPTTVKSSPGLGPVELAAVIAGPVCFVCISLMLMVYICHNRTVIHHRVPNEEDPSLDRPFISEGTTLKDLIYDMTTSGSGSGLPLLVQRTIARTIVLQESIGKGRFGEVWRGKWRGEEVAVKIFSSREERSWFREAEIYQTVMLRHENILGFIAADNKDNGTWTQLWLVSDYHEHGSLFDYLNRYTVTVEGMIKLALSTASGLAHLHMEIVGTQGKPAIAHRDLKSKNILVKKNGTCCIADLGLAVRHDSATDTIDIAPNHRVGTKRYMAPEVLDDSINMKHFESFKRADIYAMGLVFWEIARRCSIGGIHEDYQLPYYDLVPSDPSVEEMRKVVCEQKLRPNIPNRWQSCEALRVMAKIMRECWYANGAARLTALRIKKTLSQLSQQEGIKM
Conditions: at 1 µM.

Assay [3] addresses T2, TGF-beta receptor type-1 (Homo sapiens). The following applies: at 10 µM.
Assay [4] has as its target Insulin-like growth factor 1 receptor (Homo sapiens) (UniProt P08069). The following applies: at 1 µM.
The target is the same in assay [5]. Conditions: at 10 µM.
The target of assay [6] is T3, Inhibitor of nuclear factor kappa-B kinase subunit alpha (Homo sapiens) (UniProt O15111).
T3 sequence (whole entry): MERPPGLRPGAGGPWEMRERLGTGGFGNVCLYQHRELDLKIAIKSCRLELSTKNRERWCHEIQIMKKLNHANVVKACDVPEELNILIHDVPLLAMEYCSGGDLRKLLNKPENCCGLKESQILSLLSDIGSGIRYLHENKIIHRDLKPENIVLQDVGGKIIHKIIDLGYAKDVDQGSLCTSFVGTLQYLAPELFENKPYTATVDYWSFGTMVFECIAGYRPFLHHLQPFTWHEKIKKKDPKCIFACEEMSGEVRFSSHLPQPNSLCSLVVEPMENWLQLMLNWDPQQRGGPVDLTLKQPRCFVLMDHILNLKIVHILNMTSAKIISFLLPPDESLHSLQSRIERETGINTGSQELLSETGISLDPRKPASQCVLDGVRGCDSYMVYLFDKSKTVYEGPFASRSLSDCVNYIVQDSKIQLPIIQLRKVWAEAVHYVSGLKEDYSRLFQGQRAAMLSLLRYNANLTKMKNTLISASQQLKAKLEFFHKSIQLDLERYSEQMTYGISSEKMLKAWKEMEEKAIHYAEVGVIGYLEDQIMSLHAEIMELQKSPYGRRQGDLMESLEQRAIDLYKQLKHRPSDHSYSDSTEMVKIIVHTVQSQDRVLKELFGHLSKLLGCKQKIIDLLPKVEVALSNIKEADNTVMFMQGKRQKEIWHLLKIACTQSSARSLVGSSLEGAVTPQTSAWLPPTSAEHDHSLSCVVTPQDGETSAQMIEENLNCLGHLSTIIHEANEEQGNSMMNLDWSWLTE
Conditions: at 1 µM.

The target of assay [7] is T3, Inhibitor of nuclear factor kappa-B kinase subunit alpha (Homo sapiens). Conditions: at 10 µM.
Assay [8] addresses T4, Inhibitor of nuclear factor kappa-B kinase subunit beta (Homo sapiens) (UniProt O14920).
T4 sequence (whole entry): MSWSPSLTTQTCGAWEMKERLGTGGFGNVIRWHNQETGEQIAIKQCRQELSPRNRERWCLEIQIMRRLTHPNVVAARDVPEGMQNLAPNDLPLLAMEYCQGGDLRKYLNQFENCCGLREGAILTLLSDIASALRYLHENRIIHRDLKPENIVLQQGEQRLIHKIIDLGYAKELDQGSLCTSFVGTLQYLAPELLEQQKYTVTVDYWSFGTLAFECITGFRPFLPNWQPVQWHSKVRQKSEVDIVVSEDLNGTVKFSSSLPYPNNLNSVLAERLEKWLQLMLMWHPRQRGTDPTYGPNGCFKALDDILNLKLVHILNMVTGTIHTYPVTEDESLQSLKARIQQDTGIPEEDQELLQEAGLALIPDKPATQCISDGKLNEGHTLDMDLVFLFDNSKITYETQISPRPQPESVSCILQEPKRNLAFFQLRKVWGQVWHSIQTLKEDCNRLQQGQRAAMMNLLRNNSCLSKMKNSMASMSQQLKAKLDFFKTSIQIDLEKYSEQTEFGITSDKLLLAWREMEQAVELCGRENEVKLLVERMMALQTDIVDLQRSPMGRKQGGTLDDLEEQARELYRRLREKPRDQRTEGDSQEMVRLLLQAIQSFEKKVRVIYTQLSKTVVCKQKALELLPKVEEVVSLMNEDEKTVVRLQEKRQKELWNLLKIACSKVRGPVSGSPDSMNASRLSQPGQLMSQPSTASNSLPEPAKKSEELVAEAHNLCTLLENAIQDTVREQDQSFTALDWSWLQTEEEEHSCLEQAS
Conditions: at 1 µM.

In assay [9] the target is T4, Inhibitor of nuclear factor kappa-B kinase subunit beta (Homo sapiens). Conditions: at 10 µM.
For assay [10], the target named is Insulin receptor (Homo sapiens) (UniProt P06213). Conditions: at 1 µM.
Insulin receptor (Homo sapiens), sequence (P06213 28-758 limits assumed): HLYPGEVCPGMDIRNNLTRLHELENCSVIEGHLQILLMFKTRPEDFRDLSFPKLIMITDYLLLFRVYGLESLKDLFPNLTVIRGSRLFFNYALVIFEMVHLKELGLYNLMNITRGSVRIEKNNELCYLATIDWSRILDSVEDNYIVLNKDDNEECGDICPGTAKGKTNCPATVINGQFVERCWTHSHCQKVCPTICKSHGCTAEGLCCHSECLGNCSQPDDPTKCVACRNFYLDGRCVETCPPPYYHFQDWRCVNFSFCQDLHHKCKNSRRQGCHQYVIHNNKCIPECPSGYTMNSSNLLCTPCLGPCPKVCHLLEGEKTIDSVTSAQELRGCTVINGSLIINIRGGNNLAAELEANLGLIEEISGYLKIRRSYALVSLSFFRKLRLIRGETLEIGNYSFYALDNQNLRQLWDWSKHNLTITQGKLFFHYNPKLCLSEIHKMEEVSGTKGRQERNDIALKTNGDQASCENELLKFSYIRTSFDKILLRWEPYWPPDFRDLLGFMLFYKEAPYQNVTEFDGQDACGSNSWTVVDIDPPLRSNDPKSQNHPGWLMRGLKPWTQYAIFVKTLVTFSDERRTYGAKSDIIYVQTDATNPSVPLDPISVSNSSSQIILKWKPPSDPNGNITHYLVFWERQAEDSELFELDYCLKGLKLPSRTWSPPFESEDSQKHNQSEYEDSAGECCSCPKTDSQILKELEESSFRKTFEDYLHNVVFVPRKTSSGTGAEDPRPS
Insulin receptor (Homo sapiens), sequence (P06213 763-1382 limits assumed): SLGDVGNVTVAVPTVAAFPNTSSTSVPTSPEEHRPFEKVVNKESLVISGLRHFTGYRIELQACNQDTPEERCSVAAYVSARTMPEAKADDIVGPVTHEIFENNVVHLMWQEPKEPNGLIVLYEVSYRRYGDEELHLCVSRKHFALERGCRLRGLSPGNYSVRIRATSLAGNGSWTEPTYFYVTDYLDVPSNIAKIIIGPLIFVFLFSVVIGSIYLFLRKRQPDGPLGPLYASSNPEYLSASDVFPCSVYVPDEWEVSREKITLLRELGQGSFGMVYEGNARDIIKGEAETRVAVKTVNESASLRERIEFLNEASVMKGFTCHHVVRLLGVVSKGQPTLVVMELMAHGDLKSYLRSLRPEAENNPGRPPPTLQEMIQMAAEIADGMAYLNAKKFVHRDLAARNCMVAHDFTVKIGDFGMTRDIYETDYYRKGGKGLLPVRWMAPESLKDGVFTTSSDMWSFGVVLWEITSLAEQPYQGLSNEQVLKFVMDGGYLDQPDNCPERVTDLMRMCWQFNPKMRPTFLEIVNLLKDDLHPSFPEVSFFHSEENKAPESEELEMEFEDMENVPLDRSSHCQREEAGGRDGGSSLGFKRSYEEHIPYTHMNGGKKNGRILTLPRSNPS

Molecules are shown by their SMILES.

Insulin-like growth factor 1 receptor (Homo sapiens), sequence (P08069 31-736 limits assumed): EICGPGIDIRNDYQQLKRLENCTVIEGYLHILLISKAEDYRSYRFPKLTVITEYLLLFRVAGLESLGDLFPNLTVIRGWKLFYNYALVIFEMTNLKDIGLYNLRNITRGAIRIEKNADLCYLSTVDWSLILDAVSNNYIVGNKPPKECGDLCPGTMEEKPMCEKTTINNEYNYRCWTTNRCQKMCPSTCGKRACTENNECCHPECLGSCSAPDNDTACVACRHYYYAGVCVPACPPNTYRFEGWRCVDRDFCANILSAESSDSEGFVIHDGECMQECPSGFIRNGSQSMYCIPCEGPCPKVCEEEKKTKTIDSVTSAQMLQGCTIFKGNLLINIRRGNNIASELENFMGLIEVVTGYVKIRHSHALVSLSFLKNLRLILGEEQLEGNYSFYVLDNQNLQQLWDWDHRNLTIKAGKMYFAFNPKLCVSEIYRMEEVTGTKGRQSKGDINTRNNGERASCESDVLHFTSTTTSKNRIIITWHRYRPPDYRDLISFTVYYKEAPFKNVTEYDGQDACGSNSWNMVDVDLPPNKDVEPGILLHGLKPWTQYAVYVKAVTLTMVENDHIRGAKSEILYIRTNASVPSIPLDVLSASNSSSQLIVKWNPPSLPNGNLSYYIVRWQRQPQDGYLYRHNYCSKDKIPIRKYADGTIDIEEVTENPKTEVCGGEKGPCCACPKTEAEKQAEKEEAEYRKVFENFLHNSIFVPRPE
Insulin-like growth factor 1 receptor (Homo sapiens), sequence (P08069 741-1367 limits assumed): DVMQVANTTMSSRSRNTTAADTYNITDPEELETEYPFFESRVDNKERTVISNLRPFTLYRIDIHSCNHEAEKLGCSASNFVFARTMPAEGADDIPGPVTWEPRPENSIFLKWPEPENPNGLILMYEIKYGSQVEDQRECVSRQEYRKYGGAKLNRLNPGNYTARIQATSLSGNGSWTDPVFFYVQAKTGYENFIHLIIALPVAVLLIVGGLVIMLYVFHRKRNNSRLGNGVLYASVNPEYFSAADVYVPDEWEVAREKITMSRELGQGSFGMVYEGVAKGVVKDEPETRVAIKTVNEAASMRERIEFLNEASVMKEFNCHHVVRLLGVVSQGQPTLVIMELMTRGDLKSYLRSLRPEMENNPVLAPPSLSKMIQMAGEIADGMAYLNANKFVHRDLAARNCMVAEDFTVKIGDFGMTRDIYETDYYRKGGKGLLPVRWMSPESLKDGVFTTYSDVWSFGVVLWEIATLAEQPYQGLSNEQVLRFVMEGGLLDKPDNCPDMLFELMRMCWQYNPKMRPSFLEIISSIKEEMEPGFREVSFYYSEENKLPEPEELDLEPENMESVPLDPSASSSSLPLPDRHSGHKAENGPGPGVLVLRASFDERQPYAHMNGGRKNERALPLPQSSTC

On to `O=C(Nc1cccc(Nc2cc(Nc3cccc(C(F)(F)F)c3)ncn2)c1)C1CC1`, for which the residual activity in [1] was found to be 61%; in [2], 89%; in [3] it was 77%; in assay [4], 98%; in assay [5], 89%; in assay [6], 108%. The residual activity in assay [7] was 125%; in [8] it was 99%; in assay [9] it was 96%; in assay [10], 105%.

What is called residual activity is the signal under treatment as a percentage of the control signal.
